The results in this text go back to PubChem BioAssay (NCI).

A short description of assay [1]: NCI Yeast Anticancer Drug Screen. Data for the rad50 strain (AID 155).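 Further: 0% = growth of vehicle-only cultures of the same strain.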 The note with it: S. cerevisiae rad50 strain growth inhibition; at 50.0 µM; active compounds read high. A digest of the protocol: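 DNA repair mutant yeast, compound exposure, growth read-out; inhibition is taken relative to vehicle.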
Assay [2] is described as follows: NCI Yeast Anticancer Drug Screen. Data for the mec2-1 strain (AID 157). The note with it: S. cerevisiae mec2-1 strain, at 50.0 µM, active compounds read high. A digest of the protocol: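 Strain: mec2-1 (DNA repair/cell cycle alteration). Compound exposure, then growth measured; inhibition expressed relative to vehicle.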
Assay [3] in a line: NCI Yeast Anticancer Drug Screen. Data for the sgs1 mgt1 strain (AID 161).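 Further: 0% = growth of cultures given vehicle only.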 The note with it: S. cerevisiae sgs1 mgt1 strain, at 50.0 µM, active compounds read high. A digest of the protocol:
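Read-out: growth inhibition vs vehicle controls. Cells: mutant yeast strain deficient in DNA damage repair.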

The nature of assay [4]: NCI Yeast Anticancer Drug Screen. Data for the cln2 rad14 strain (AID 165).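 Further: 0% = growth equal to vehicle treated cultures.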 As to conditions: S. cerevisiae cln2 rad14 strain, at 50.0 µM, active compounds read high. A digest of the protocol: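 Compounds are applied to the cln2 rad14 yeast strain, and growth is then compared with that of vehicle-treated cultures to give inhibition.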
Assay [5] can be described thus: NCI Yeast Anticancer Drug Screen. Data for the bub3 strain (AID 167). As to conditions: S. cerevisiae bub3 mutant strain, at 50.0 µM, active compounds read high. A digest of the protocol: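 In this screen, a yeast mutant lacking normal mitotic checkpoint function is challenged with compound. Relative growth versus vehicle gives the inhibition value.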
Assay [6] can be described thus: NCI Yeast Anticancer Drug Screen. Data for the mlh1 rad18 strain (AID 175). The note with it: S. cerevisiae mlh1 rad18 strain growth inhibition; at 50.0 µM; active compounds read high. A digest of the protocol:
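Read-out is yeast growth inhibition, calculated against vehicle-only controls. The compound was applied to a strain engineered with DNA damage repair alterations.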

The panel holds about 79,000 compounds, 15% with a hit somewhere; the sample as a whole holds those more often. Unmarked numbers belong to inactive results. Active and inactive are the calls of the source. No stated cut-off is given here; in the data, active means growth inhibition above about 70%; inactive means the rest.

Take `CCOC(=O)COc1cc(Cl)c(S(=O)(=O)F)cc1Cl`: the growth inhibition in assay [1] is 98.8% (active); in assay [2], 92.3% (active); in assay [3], 97.3% (active); in assay [4] it was 93.1% (active); in assay [5], 98.3% (active); in assay [6], 98% (active).
For the molecule `[N-]=[N+]=NC12CC3CC(CC(C3)C1)C2`, the growth inhibition was -9.7% in assay [1]; -6% in assay [2]; -7.45% in assay [3]; -9.35% in assay [4]; -25.6% in assay [5]; -20.2% in assay [6].
`CC(CN1NC12CCCC2)N1NC12CCCC2` (stereo unspecified): the growth inhibition in assay [1] was 0.95%; in assay [2], -1.85%; in assay [3], 29.2%; in assay [4], 24.4%; in assay [5] it was 15.6%; in assay [6] it was -35.5%.
As to `Cc1ccc(NC(=O)C(=O)C2C(=O)NC(=O)NC2=O)c(C)c1`, the growth inhibition is 13.9% in assay [1]; 9.75% in assay [2]; 5.75% in assay [3]; 11.2% in assay [4]; 15.9% in assay [5]; 17.6% in assay [6].
For `CC(=O)Nc1nn[nH]n1`, the growth inhibition in assay [1] was 21.9%; in assay [2] it was 14.4%; in assay [3] it was 2.1%; in assay [4], 6.95%; in assay [5] it was 0.7%; in assay [6] it was 17.5%.
For `O=C1NCC2C3CCC(O3)C12` (stereo unspecified), the growth inhibition in assay [1] was -6.3%; in assay [2], -16.1%; in assay [3] it was 7.95%; in assay [4], -10.2%; in assay [5], -17.4%; in assay [6], -12.1%.
`O=c1[nH]c(=O)c2[nH]c(N=Nc3ccc(N(CCCl)CCCl)cc3)nc2[nH]1`: the growth inhibition is 20.9% in assay [1]; 6.1% in assay [2]; 34.6% in assay [3]; 38.1% in assay [4]; 10.7% in assay [5]; 17.6% in assay [6].
On to `C/C=C/C(=O)O`, for which the growth inhibition in assay [1] is 4.3%; in assay [2] it was -4.65%; in assay [3] it was -24.5%; in assay [4], 10.2%; in assay [5], -0.05%; in assay [6], -9.75%.
With `O=C(c1ccccc1)c1ccc2n[se]nc2c1`, the growth inhibition is -32.4% in assay [1]; 10.2% in assay [2]; 18.2% in assay [3]; 4.65% in assay [4]; 17.1% in assay [5]; 25.5% in assay [6].
Consider `CN(CCC#N)c1ccc(C=C(C#N)C#N)cc1`, for which the growth inhibition in assay [1] is 7.25%; in assay [2], 11.3%; in assay [3] it was 7.65%; in assay [4], 8.05%; in assay [5] it was 24.7%; in assay [6], 5.65%.
On to `CCOC(=O)C(CC)(CC)C(=O)OCC`, for which the growth inhibition in assay [1] is -18.9%; in assay [2], -2.3%; in assay [3], -29.6%; in assay [4], -38%; in assay [5], -12.4%; in assay [6], 4%.
As to `CCOP(=O)(OCC)/C(C#N)=C/c1cccs1`, the growth inhibition is 0.5% in assay [1]; -35.2% in assay [2]; -15.2% in assay [3]; -15.8% in assay [4]; -41.8% in assay [5]; -13.7% in assay [6].
As to `C1C2CC3C1C1CN3C21` (stereo unspecified), the growth inhibition was 16.9% in assay [1]; 2.65% in assay [2]; 5.45% in assay [3]; -28% in assay [4]; -8.8% in assay [5]; 12.2% in assay [6].
`CCCCCCCCCCCCCCCC(=O)OCC1OC(OC)C2NP(=O)(N(CCCl)CCCl)OC1C2O` (stereo unspecified): the growth inhibition in assay [1] is 35.4%; in assay [2], -13.3%; in assay [3], -40.4%; in assay [4], -20.9%; in assay [5] it was 66.7%; in assay [6], 73% (active).
For the molecule `CCNC(=O)N1CC2CCC(C1)N2C`, the growth inhibition in assay [1] was -1.15%; in assay [2] it was 7.85%; in assay [3] it was 6.45%; in assay [4] it was -39.1%; in assay [5], -18.8%; in assay [6], 8.45%.
On to `COC12CC3(C)C(C4=CC(=O)OC4)CCC3(O)C3CCC4=CC(=O)CCC4(CO1)C32` (stereo unspecified), for which the growth inhibition is -1.85% in assay [1]; -10.2% in assay [2]; -11.4% in assay [3]; 15.8% in assay [4]; -16.9% in assay [5]; 6.6% in assay [6].
Take `O=C(Nc1ccc(Cl)cc1C(=O)c1ccccc1)c1ccc([N+](=O)[O-])cc1`: the growth inhibition in assay [1] is -1.4%; in assay [2], -3.1%; in assay [3], -0.5%; in assay [4] it was -40.1%; in assay [5] it was 4.2%; in assay [6], 12.8%.
Consider `O=C1NC2C(=CC(O)C(O)C2O)c2cc3c(cc21)OCO3` (stereo unspecified), for which the growth inhibition is 29.9% in assay [1]; 44.2% in assay [2]; 35.8% in assay [3]; 47.1% in assay [4]; 39.1% in assay [5]; 37.2% in assay [6].
Regarding `Nc1cc(S(=O)(=O)F)cc(Cl)c1O`, the growth inhibition in assay [1] is 25.2%; in assay [2] it was -3.55%; in assay [3] it was 14.9%; in assay [4] it was -61.2%; in assay [5], 23.2%; in assay [6] it was 24.6%.
For `CC(Cl)CN(CC(C)Cl)c1ccc2c(c1)Cc1ccccc1-2` (stereo unspecified), the growth inhibition in assay [1] is -20.8%; in assay [2], -10.1%; in assay [3], 2.65%; in assay [4], -46.9%; in assay [5] it was 23.1%; in assay [6], 9%.
Take `[Cl][Co][Br].[NH-]CC[NH-].[NH-]CC[NH-]`: the growth inhibition is -12.7% in assay [1]; 3.95% in assay [2]; 13.9% in assay [3]; -42.1% in assay [4]; 36.4% in assay [5]; 21.2% in assay [6].
